Measurements: PubChem BioAssay AID1159580 (chemical genetic matrix, 2015)
Among all 5,500 compounds or so, about 2,000 (36%) were called active. Not shown: some 18% with an inconclusive outcome. Rule as the data show it: active = normalized growth mostly below about 0.91 (no sharp cut-off); inconclusive = no clear call, values can overlap the other calls; inactive = mostly above about 0.92. This is one part of the list.

Assay: chemical genetic growth profiling, strain panel (AID 1159580);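 also: tested at 20 µM; growth read once vehicle control cultures reached saturation at 30 °C; 1 = growth at the plate median or of vehicle wells; lower values mean less growth of the strain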
Details: growth OD

Measured: normalized growth

CC(C)=CCc1c(O)cc2occ(-c3ccc4c(c3)OCO4)c(=O)c2c1O
active: S. cerevisiae deletion strains, locus YLL001W, strain dnm1, stronger effect = lower value 0.81 | S. cerevisiae deletion strains, locus YLR027C, strain aat2, stronger effect = lower value 0.918 | S. cerevisiae deletion strains, locus YLR113W, strain HOG1, stronger effect = lower value 0.75 | S. cerevisiae deletion strains, locus YLR221C, strain rsa3, stronger effect = lower value 0.865 | S. cerevisiae deletion strains, locus YML120C, strain ndi1, stronger effect = lower value 0.895 | S. cerevisiae deletion strains, locus YMR058W, strain fet3, stronger effect = lower value 0.828 | S. cerevisiae deletion strains, locus YOR001W, strain rrp6, stronger effect = lower value 0.857 | S. cerevisiae deletion strains, locus YOR231W, strain MKK1, stronger effect = lower value 0.816 | S. cerevisiae deletion strains, locus YOR270C, strain vph1, stronger effect = lower value 0.729 | S. cerevisiae deletion strains, locus YPL051W, strain arl3, stronger effect = lower value 0.877 | S. cerevisiae deletion strains, locus YPL256C, strain CLN2, stronger effect = lower value 0.808
inactive: S. cerevisiae deletion strains, locus YJR066W, strain TOR1, stronger effect = lower value 0.832 | S. cerevisiae deletion strains, locus YJR075W, strain HOC1, stronger effect = lower value 0.994 | S. cerevisiae deletion strains, locus YKL068W, stronger effect = lower value 1.01 | S. cerevisiae deletion strains, locus YKL085W, strain MDH1 (second series), stronger effect = lower value 1 | S. cerevisiae deletion strains, locus YKL085W, strain MDH1, stronger effect = lower value 1 | S. cerevisiae deletion strains, locus YKL160W, strain elf1, stronger effect = lower value 0.934 | S. cerevisiae deletion strains, locus YKL190W, strain CNB1, stronger effect = lower value 1.01 | S. cerevisiae deletion strains, locus YKR001C, strain vps1, stronger effect = lower value 1.03 | S. cerevisiae deletion strains, locus YKR026C, strain gcn3, stronger effect = lower value 0.992 | S. cerevisiae deletion strains, locus YKR091W, strain srl3, stronger effect = lower value 1 | S. cerevisiae deletion strains, locus YLL026W, stronger effect = lower value 0.984 | S. cerevisiae deletion strains, locus YLL041C, strain sdh2, stronger effect = lower value 0.991 | S. cerevisiae deletion strains, locus YLR039C, strain RIC1, stronger effect = lower value 1.06 | S. cerevisiae deletion strains, locus YLR058C, strain SHM2, stronger effect = lower value 1.02 | S. cerevisiae deletion strains, locus YLR102C, strain apc9, stronger effect = lower value 1.03 | S. cerevisiae deletion strains, locus YLR258W, strain gsy2, stronger effect = lower value 0.919 | S. cerevisiae deletion strains, locus YLR262C, strain YPT6 (second series), stronger effect = lower value 0.911 | S. cerevisiae deletion strains, locus YLR262C, strain YPT6, stronger effect = lower value 1.06 | S. cerevisiae deletion strains, locus YLR268W, strain sec22, stronger effect = lower value 1 | S. cerevisiae deletion strains, locus YLR320W, strain mms22, stronger effect = lower value 0.929 | S. cerevisiae deletion strains, locus YLR330W, strain CHS5, stronger effect = lower value 1.01 | S. cerevisiae deletion strains, locus YLR342W, strain FKS1 (second series), stronger effect = lower value 0.996 | S. cerevisiae deletion strains, locus YLR342W, strain FKS1, stronger effect = lower value 0.952 | S. cerevisiae deletion strains, locus YLR357W, strain rsc2, stronger effect = lower value 0.948 | S. cerevisiae deletion strains, locus YLR370C, strain arc18, stronger effect = lower value 0.992 | S. cerevisiae deletion strains, locus YLR371W, strain rom2, stronger effect = lower value 1.04 | S. cerevisiae deletion strains, locus YLR384C, strain iki3, stronger effect = lower value 0.992 | S. cerevisiae deletion strains, locus YLR418C, strain cdc73, stronger effect = lower value 1.01 | S. cerevisiae deletion strains, locus YML016C, strain PPZ1, stronger effect = lower value 1.01 | S. cerevisiae deletion strains, locus YML032C, strain rad52, stronger effect = lower value 1.02 | S. cerevisiae deletion strains, locus YML124C, strain tub3, stronger effect = lower value 1.02 | S. cerevisiae deletion strains, locus YMR078C, strain ctf18, stronger effect = lower value 1.03 | S. cerevisiae deletion strains, locus YMR125W, strain sto1, stronger effect = lower value 0.957 | S. cerevisiae deletion strains, locus YMR129W, stronger effect = lower value 0.982 | S. cerevisiae deletion strains, locus YMR205C, strain PFK2, stronger effect = lower value 0.96 | S. cerevisiae deletion strains, locus YMR223W, strain ubp8, stronger effect = lower value 1.02 | S. cerevisiae deletion strains, locus YMR231W, strain pep5, stronger effect = lower value 0.993 | S. cerevisiae deletion strains, locus YMR263W, strain SAP30, stronger effect = lower value 1 | S. cerevisiae deletion strains, locus YMR307W, strain GAS1, stronger effect = lower value 1 | S. cerevisiae deletion strains, locus YNL067W, strain RPL9B, stronger effect = lower value 1 | S. cerevisiae deletion strains, locus YNL071W, strain lat1, stronger effect = lower value 0.949 | S. cerevisiae deletion strains, locus YNL128W, strain TEP1, stronger effect = lower value 1.02 | S. cerevisiae deletion strains, locus YNL153C, strain GIM3, stronger effect = lower value 1 | S. cerevisiae deletion strains, locus YNL183C, strain NPR1, stronger effect = lower value 0.839 | S. cerevisiae deletion strains, locus YNL209W, strain ssb2, stronger effect = lower value 0.937 | S. cerevisiae deletion strains, locus YNL233W, strain BNI4, stronger effect = lower value 0.971 | S. cerevisiae deletion strains, locus YNL248C, strain rpa49, stronger effect = lower value 0.962 | S. cerevisiae deletion strains, locus YNL250W, strain rad50, stronger effect = lower value 1.04 | S. cerevisiae deletion strains, locus YNL271C, strain bni1, stronger effect = lower value 1.03 | S. cerevisiae deletion strains, locus YNL298W, strain CLA4, stronger effect = lower value 1.05 | S. cerevisiae deletion strains, locus YNL307C, strain MCK1, stronger effect = lower value 1.02 | S. cerevisiae deletion strains, locus YNL322C, strain KRE1 (second series), stronger effect = lower value 0.998 | S. cerevisiae deletion strains, locus YNL322C, strain KRE1, stronger effect = lower value 1.01 | S. cerevisiae deletion strains, locus YNR049C, strain mso1, stronger effect = lower value 0.982 | S. cerevisiae deletion strains, locus YNR052C, strain pop2, stronger effect = lower value 1.03 | S. cerevisiae deletion strains, locus YOL006C, strain TOP1, stronger effect = lower value 1.05 | S. cerevisiae deletion strains, locus YOL012C, strain htz1 0.966 | S. cerevisiae deletion strains, locus YOL147C, strain pex11, stronger effect = lower value 1.03 | S. cerevisiae deletion strains, locus YOR061W, strain CKA2, stronger effect = lower value 1.01 | S. cerevisiae deletion strains, locus YOR069W, strain VPS5, stronger effect = lower value 1.01 | S. cerevisiae deletion strains, locus YOR070C, strain gyp1, stronger effect = lower value 0.954 | S. cerevisiae deletion strains, locus YOR080W, strain dia2, stronger effect = lower value 0.925 | S. cerevisiae deletion strains, locus YOR083W, strain WHI5, stronger effect = lower value 0.925 | S. cerevisiae deletion strains, locus YOR106W, strain vam3, stronger effect = lower value 0.899 | S. cerevisiae deletion strains, locus YOR136W, strain idh2, stronger effect = lower value 1.03 | S. cerevisiae deletion strains, locus YOR144C, strain elg1, stronger effect = lower value 1.02 | S. cerevisiae deletion strains, locus YOR184W, strain ser1, stronger effect = lower value 1.05 | S. cerevisiae deletion strains, locus YOR265W, strain rbl2, stronger effect = lower value 0.968 | S. cerevisiae deletion strains, locus YOR290C, strain snf2, stronger effect = lower value 0.916 | S. cerevisiae deletion strains, locus YOR316C, strain cot1, stronger effect = lower value 1.02 | S. cerevisiae deletion strains, locus YPL055C, strain LGE1, stronger effect = lower value 0.993 | S. cerevisiae deletion strains, locus YPL078C, strain atp4, stronger effect = lower value 0.918 | S. cerevisiae deletion strains, locus YPL106C, strain sse1, stronger effect = lower value 0.915 | S. cerevisiae deletion strains, locus YPL240C, strain hsp82, stronger effect = lower value 0.974 | S. cerevisiae deletion strains, locus YPL241C, strain CIN2, stronger effect = lower value 1.01 | S. cerevisiae deletion strains, locus YPR119W, strain clb2, stronger effect = lower value 1.02 | S. cerevisiae deletion strains, locus YPR141C, strain kar3, stronger effect = lower value 1.03 | S. cerevisiae deletion strains, locus YPR163C, strain tif3, stronger effect = lower value 1.02 | S. cerevisiae deletion strains, locus YPR167C, strain met16, stronger effect = lower value 1.03 | S. cerevisiae deletion strains, strain wtn01, stronger effect = lower value 1.02 | S. cerevisiae strains, strain wild type, stronger effect = lower value 1
